Assays:
Assay in all cases: DAPPL (digital affinity profiling via proximity ligation, sequencing); 10 mM Tris-HCl pH 7.5, 50 mM NaCl, 1 mM DTT, 4% glycerol, room temperature, 30 min; GST-TFs on glutathione beads, 16-mer random dsDNA library, 0.1% formaldehyde crosslink after washing; high values mean tight binding
FEV = biological target: T1, FEV (Homo sapiens, UniProt Q99581 1-238); details: protein: recombinant; tags: N-terminal GST; dsDNA, one strand shown
T1 sequence: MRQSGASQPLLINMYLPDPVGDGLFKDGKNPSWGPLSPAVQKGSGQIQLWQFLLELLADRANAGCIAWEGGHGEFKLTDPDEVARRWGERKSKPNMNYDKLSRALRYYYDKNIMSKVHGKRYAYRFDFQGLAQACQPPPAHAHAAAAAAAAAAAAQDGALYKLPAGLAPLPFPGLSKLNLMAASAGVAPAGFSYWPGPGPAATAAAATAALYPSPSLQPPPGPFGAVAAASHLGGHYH
How it was run: (§1)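 Binding signal is given per hexamer as its read frequency for a factor divided by its frequency in the tag-only sample. GST-fused human transcription factors were expressed in yeast, captured on glutathione beads, barcoded with DNA and pooled with that sample, then incubated with 200 nmole of a 16-mer random double-stranded DNA library in Tris/NaCl/DTT/glycerol buffer for 30 min at room temperature. The pools were then washed, crosslinked, proximity-ligated, amplified by PCR and sequenced on an Illumina NextSeq500.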

ETV5 = ETV5 (Homo sapiens, UniProt P41161 1-510); details: protein: recombinant; tags: N-terminal GST; dsDNA, one strand shown
Sequence of ETV5 (P41161 whole entry): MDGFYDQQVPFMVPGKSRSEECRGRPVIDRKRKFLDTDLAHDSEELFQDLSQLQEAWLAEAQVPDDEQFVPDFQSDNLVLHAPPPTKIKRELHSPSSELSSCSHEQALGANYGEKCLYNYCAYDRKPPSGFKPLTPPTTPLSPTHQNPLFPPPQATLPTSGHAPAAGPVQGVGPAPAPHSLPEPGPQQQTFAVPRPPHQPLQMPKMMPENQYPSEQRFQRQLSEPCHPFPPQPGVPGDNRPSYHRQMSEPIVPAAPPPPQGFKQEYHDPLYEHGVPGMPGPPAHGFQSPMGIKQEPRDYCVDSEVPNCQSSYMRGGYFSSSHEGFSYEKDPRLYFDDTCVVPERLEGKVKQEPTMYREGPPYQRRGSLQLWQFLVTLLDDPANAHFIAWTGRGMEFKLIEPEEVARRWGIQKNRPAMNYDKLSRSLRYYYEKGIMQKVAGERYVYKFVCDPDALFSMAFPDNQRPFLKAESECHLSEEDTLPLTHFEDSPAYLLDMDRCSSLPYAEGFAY
How it was run: as §1

HSF1 = HSF1 (Homo sapiens, UniProt Q00613 1-529); details: protein: recombinant; tags: N-terminal GST; chain copies: 3; dsDNA, one strand shown
Sequence of HSF1 (Q00613 whole entry): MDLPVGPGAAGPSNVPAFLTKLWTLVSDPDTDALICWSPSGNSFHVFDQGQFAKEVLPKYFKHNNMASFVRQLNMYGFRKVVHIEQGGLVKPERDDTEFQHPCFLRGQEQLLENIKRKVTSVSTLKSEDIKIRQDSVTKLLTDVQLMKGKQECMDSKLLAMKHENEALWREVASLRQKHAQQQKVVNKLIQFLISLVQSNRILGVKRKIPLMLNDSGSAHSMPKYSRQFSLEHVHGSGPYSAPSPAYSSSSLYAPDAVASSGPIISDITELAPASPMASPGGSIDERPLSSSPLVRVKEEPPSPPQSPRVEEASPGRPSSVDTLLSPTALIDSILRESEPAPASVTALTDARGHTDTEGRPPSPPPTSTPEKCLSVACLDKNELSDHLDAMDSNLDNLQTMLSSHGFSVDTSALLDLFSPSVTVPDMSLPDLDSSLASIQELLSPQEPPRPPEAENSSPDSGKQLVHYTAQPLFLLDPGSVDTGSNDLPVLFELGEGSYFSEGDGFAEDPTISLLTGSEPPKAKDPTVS
How it was run: as §1

SPIC = biological target: T2, SPIC (Homo sapiens, UniProt Q8N5J4 1-248); details: protein: recombinant; tags: N-terminal GST; dsDNA, one strand shown
T2 sequence: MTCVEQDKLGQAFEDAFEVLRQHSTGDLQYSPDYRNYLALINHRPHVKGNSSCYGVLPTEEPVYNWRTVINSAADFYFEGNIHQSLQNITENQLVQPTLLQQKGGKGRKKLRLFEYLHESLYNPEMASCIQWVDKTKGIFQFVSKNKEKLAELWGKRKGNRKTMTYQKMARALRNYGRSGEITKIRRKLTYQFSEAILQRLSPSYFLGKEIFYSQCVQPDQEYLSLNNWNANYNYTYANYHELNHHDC
How it was run: as §1

ELF4 = ELF4 (Homo sapiens, UniProt Q99607 1-663); details: protein: recombinant; tags: N-terminal GST; dsDNA, one strand shown
Sequence of ELF4 (Q99607 whole entry): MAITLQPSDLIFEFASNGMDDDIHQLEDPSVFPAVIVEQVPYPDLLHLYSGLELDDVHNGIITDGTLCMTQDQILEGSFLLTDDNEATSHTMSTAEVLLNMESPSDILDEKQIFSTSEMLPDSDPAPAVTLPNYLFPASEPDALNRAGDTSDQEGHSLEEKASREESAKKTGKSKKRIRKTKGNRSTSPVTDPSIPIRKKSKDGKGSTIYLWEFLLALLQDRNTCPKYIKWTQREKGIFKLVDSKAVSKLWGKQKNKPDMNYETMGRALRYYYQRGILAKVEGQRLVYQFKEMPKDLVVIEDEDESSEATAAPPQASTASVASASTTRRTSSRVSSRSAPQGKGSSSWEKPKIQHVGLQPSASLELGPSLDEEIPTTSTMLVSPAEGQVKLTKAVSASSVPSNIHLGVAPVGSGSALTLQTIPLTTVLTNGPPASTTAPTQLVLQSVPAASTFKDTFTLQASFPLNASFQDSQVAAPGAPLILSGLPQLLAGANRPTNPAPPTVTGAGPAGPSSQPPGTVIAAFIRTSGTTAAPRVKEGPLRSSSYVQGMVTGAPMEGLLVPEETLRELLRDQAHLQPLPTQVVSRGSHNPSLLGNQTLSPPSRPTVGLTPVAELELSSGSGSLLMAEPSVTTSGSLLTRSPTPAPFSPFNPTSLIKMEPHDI
How it was run: as §1

ELK4 = biological target: T3, ELK4 (Homo sapiens, UniProt P28324-2 1-405); details: protein: recombinant; tags: N-terminal GST; dsDNA, one strand shown
T3 sequence: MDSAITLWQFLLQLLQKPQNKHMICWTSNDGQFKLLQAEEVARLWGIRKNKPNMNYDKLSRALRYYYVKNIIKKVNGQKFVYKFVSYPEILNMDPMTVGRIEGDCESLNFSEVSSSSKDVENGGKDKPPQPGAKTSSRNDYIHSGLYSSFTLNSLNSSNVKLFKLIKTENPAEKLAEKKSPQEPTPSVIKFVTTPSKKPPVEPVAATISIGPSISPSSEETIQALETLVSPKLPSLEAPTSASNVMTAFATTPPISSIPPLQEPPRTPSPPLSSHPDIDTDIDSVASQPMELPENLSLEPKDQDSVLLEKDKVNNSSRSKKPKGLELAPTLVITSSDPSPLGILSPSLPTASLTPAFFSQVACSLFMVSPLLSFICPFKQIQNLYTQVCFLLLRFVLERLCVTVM
How it was run: as §1

ETV2 = biological target: T4, ETV2 (Homo sapiens, UniProt O00321 1-342); details: protein: recombinant; tags: N-terminal GST; dsDNA, one strand shown
T4 sequence: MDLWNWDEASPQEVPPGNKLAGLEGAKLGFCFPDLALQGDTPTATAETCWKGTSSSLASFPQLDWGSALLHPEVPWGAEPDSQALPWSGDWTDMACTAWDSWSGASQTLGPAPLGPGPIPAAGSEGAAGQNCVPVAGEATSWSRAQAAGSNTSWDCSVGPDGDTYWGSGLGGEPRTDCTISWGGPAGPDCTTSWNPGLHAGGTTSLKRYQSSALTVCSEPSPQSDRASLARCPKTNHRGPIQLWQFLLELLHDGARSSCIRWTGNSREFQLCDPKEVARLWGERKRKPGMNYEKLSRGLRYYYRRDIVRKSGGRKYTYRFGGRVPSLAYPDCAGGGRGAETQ
How it was run: as §1

ELF3 = biological target: T5, ELF3 (Homo sapiens, UniProt P78545 1-371); details: protein: recombinant; tags: N-terminal GST; dsDNA, one strand shown
T5 sequence: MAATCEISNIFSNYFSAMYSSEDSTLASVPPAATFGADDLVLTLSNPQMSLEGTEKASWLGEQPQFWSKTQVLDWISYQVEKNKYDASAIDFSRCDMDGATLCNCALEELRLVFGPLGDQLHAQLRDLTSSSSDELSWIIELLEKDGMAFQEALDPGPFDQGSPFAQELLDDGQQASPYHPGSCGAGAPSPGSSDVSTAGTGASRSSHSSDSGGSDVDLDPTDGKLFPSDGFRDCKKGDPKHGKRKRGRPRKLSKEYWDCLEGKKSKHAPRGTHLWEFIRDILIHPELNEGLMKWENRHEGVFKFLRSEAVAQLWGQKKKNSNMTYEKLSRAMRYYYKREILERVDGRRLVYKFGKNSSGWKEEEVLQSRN
How it was run: as §1

CRX = CRX (Homo sapiens, UniProt O43186 1-299); details: protein: recombinant; tags: N-terminal GST; dsDNA, one strand shown
Sequence of CRX (O43186 whole entry): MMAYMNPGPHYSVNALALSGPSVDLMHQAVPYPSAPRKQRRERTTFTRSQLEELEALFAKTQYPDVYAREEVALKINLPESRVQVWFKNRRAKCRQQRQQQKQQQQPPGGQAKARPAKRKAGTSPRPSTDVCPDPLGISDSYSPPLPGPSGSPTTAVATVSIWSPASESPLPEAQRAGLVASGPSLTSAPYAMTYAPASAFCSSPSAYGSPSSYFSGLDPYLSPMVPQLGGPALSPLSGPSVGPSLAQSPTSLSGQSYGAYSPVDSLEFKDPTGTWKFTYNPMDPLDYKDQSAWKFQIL
How it was run: as §1

ETV1 = ETV1 (Homo sapiens, UniProt P50549 1-477); details: protein: recombinant; tags: N-terminal GST; dsDNA, one strand shown
Sequence of ETV1 (P50549 whole entry): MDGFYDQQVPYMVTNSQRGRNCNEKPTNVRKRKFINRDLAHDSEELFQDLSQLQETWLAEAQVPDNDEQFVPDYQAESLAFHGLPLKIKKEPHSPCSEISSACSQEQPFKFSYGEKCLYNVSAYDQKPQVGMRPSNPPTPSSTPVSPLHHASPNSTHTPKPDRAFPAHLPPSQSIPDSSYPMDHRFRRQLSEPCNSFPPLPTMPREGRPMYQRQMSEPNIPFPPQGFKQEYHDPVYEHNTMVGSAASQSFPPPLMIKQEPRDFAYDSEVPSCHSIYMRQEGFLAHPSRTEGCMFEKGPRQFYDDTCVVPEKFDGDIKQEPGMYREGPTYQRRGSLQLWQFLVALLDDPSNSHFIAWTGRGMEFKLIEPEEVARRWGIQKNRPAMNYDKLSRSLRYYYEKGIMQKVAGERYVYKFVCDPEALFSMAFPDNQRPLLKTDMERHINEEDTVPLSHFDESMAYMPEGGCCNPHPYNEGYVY
How it was run: as §1

ERF = biological target: T6, ERF (Homo sapiens, UniProt P50548 1-548); details: protein: recombinant; tags: N-terminal GST; dsDNA, one strand shown
T6 sequence: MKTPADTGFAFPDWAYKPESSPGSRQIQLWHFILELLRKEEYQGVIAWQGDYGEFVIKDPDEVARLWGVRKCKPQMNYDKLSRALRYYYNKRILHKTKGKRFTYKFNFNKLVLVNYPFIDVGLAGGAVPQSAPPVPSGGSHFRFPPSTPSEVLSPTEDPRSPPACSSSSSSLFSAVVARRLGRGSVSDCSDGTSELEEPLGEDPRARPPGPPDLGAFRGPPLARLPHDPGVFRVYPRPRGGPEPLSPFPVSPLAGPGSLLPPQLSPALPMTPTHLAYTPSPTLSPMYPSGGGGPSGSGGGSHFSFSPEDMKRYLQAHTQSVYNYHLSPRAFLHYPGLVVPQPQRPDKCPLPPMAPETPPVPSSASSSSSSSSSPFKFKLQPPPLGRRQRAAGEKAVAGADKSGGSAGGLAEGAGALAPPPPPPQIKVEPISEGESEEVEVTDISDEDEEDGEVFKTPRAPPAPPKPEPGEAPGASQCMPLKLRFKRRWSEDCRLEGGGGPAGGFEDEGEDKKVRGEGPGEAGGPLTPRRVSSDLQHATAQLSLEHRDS
How it was run: as §1

ETV3L = biological target: T7, ETV3L (Homo sapiens, UniProt Q6ZN32 1-361); details: protein: recombinant; tags: N-terminal GST; dsDNA, one strand shown
T7 sequence: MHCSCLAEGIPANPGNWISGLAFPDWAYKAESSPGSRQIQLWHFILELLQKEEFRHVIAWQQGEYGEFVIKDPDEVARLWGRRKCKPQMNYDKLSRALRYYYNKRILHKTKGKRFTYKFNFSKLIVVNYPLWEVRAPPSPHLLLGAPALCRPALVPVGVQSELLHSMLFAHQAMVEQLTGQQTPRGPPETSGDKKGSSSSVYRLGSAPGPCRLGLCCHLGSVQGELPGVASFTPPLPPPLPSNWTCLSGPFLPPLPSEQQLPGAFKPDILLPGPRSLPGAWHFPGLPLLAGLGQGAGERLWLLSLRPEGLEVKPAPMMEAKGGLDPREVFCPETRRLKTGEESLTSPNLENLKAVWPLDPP
How it was run: as §1

ETS2 = biological target: T8, ETS2 (Homo sapiens, UniProt P15036 1-469); details: protein: recombinant; tags: N-terminal GST; dsDNA, one strand shown
T8 sequence: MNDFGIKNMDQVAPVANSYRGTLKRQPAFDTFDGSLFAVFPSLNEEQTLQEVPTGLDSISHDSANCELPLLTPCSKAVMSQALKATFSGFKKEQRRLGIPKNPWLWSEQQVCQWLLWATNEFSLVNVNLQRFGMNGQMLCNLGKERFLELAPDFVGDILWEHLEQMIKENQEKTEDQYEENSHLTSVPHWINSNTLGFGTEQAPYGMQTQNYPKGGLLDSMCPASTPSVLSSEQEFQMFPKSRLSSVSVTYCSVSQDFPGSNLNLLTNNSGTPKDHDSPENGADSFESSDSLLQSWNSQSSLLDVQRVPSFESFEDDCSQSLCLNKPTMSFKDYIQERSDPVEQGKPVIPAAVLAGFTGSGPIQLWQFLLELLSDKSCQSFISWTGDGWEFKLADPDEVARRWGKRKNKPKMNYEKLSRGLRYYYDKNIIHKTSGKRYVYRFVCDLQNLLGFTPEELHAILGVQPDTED
How it was run: as §1

SPDEF = biological target: T9, SPDEF (Homo sapiens, UniProt O95238 1-335); details: protein: recombinant; tags: N-terminal GST; dsDNA, one strand shown
T9 sequence: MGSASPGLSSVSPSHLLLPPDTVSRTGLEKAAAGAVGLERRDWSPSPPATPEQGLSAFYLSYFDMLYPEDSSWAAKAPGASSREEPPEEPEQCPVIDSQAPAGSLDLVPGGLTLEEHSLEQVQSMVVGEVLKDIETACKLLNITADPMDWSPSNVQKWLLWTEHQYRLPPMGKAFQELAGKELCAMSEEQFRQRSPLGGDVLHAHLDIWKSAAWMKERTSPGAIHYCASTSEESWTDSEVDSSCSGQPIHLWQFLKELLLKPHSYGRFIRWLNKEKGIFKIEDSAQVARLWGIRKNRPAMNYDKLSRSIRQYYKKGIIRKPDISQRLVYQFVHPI
How it was run: as §1

ETV7 = biological target: T10, ETV7 (Homo sapiens, UniProt Q9Y603 1-341); details: protein: recombinant; tags: N-terminal GST; dsDNA, one strand shown
T10 sequence: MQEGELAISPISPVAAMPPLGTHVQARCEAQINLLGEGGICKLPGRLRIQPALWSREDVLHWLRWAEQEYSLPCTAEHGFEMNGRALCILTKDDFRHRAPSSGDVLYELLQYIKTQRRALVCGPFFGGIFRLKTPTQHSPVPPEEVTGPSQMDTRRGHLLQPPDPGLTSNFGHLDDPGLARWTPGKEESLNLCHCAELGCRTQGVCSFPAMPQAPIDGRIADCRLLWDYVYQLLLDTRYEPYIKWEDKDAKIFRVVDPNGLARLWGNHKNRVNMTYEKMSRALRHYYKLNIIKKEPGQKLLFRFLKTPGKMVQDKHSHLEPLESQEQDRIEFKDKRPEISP
How it was run: as §1

ELF5 = biological target: T11, ELF5 (Homo sapiens, UniProt Q9UKW6-2 1-255); details: protein: recombinant; tags: N-terminal GST; dsDNA, one strand shown
T11 sequence: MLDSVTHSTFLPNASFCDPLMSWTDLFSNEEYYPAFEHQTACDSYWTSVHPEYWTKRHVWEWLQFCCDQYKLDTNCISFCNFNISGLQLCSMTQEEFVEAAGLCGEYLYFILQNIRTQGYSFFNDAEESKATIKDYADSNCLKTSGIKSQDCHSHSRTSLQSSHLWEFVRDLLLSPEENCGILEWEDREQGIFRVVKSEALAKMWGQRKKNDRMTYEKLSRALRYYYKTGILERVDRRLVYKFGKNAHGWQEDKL
How it was run: as §1

ETV3 = biological target: T12, ETV3 (Homo sapiens, UniProt P41162-2 1-143); details: protein: recombinant; tags: N-terminal GST; dsDNA, one strand shown
T12 sequence: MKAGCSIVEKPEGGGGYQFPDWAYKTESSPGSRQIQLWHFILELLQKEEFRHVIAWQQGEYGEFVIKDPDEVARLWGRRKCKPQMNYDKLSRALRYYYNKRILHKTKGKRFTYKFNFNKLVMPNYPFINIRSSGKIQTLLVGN
How it was run: as §1

ETV6 = ETV6 (Homo sapiens, UniProt P41212 1-452); details: protein: recombinant; tags: N-terminal GST; dsDNA, one strand shown
Sequence of ETV6 (P41212 whole entry): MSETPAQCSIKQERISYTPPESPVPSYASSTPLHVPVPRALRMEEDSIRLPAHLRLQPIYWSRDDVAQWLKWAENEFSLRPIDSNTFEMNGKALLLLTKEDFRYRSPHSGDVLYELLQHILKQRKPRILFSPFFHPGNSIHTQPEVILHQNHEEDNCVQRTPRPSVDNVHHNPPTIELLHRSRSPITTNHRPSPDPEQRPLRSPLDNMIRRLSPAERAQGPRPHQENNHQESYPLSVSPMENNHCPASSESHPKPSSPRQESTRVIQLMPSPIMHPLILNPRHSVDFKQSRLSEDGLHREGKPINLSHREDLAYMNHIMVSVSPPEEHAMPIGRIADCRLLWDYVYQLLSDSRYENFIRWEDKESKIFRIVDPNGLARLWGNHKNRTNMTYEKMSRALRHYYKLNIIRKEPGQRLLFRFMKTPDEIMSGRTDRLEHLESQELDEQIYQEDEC
How it was run: as §1

TGGCTC
binding signal (FEV): 1.39 fold enrichment (6-mer frequency, TF over GST control) | binding signal (ETV5): 1.3 fold enrichment (6-mer frequency, TF over GST control) | binding signal (HSF1): 1.36 fold enrichment (6-mer frequency, TF over GST control) | binding signal (SPIC): 1.46 fold enrichment (6-mer frequency, TF over GST control) | binding signal (ELF4): 1.35 fold enrichment (6-mer frequency, TF over GST control) | binding signal (ELK4): 1.5 fold enrichment (6-mer frequency, TF over GST control) | binding signal (ETV2): 1.61 fold enrichment (6-mer frequency, TF over GST control) | binding signal (ELF3): 1.44 fold enrichment (6-mer frequency, TF over GST control) | binding signal (CRX): 1.3 fold enrichment (6-mer frequency, TF over GST control) | binding signal (ETV1): 1.42 fold enrichment (6-mer frequency, TF over GST control) | binding signal (ERF): 1.31 fold enrichment (6-mer frequency, TF over GST control) | binding signal (ETV3L): 1.5 fold enrichment (6-mer frequency, TF over GST control) | binding signal (ETS2): 1.23 fold enrichment (6-mer frequency, TF over GST control) | binding signal (SPDEF): 1.32 fold enrichment (6-mer frequency, TF over GST control) | binding signal (ETV7): 1.22 fold enrichment (6-mer frequency, TF over GST control) | binding signal (ELF5): 1.21 fold enrichment (6-mer frequency, TF over GST control) | binding signal (ETV3): 1.44 fold enrichment (6-mer frequency, TF over GST control) | binding signal (ETV6): 1.36 fold enrichment (6-mer frequency, TF over GST control)

— article PMC7862700, “An all-to-all approach to the identification of sequence-specific readers for epigenetic DNA modifications on cytosine”
